Screening data deposited in PubChem BioAssay by National Center for Advancing Translational Sciences (NCATS).
aGal spleen mod: qHTS Assay for Inhibitors and Activators of Human alpha-Galactosidase From Spleen Homogenate | Alpha-galactosidase A (Homo sapiens), P06280 | human spleen homogenate, 4MU-alpha-Gal fluorescence, 40 min | Potency, µM (series often up to 80 µM), hits mostly inhibitors | hit rate 0.008% among 240,000 | AID 2107, 2009
Target sequence (P06280 32-429 limits assumed): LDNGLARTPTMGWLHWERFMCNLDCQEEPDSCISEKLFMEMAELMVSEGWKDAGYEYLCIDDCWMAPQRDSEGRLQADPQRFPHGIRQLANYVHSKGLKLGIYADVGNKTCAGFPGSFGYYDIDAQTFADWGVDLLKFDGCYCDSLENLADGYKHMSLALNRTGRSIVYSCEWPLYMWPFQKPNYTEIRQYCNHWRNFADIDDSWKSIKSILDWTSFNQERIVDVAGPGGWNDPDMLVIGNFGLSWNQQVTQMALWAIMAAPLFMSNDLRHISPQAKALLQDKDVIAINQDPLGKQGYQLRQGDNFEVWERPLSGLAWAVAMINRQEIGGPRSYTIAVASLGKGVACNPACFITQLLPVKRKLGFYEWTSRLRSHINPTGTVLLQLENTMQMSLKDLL
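Human spleen homogenate (1 ug) as enzyme source, 4-methylumbelliferyl-alpha-D-galactopyranoside 1 mM final, citrate/phosphate pH 5.0 with 0.01% Tween-20. Compounds 40 min at 37C, NaOH/glycine stop; fluorescence Ex 365/Em 440, Hill-fit AC50.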
12-hLO inh: qHTS Assay for Inhibitors of 12-hLO (12-human lipoxygenase) | Potency, µM (highest dose often 57.1 µM), hits mostly inhibitors | hit rate 0.12% among 150,000 | Polyunsaturated fatty acid lipoxygenase ALOX12 (Homo sapiens), P18054 | purified 12-hLO, xylenol orange hydroperoxide absorbance; note: nearly all actives have a fitted effect of over 55% in size
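Hydroperoxide output read as Fe(III)-xylenol orange absorbance, 573-to-405 nm ratio, after 30 min reaction with 40 uM arachidonic acid. Enzyme: 150 nM purified human 12hLO, 15 min compound preincubation; 25 mM Hepes pH 7.0, room temperature.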
HPGD block: qHTS Assay for Inhibitors of HPGD (15-Hydroxyprostaglandin Dehydrogenase); 15-hydroxyprostaglandin dehydrogenase [NAD(+)] (Homo sapiens), P15428; hit rate 4.3% among 150,000; purified HPGD, NADH fluorescence kinetic, PGE2 substrate; Potency, µM, usual class: inhibitors; AID 894, 2007; active = well fitted inhibition curve with a large enough effect, not every such curve was filed as active; inconclusive = small, poorly fitted or top-dose-only effect, or another doubt; inactive = no such curve, though single readings can be large or run the other way
Target sequence (P15428 whole entry, looked up): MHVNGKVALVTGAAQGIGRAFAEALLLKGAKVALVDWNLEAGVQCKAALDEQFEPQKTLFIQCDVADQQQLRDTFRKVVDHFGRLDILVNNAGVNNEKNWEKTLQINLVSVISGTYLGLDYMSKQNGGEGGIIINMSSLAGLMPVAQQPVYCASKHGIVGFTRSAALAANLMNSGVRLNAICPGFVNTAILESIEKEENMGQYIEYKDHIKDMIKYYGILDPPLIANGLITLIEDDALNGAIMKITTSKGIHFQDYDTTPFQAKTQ
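NADH formation kinetics: reaction with 30 uM PGE2 and 1 mM NAD+ (final), 20 nM enzyme, Tris-HCl pH 8 with Tween 20, after 15 min compound preincubation at room temperature. Fluorescence change, last versus first of five reads.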
PNC assembly inh: High Content Assay for Compounds that inhibit the Assembly of the Perinucleolar Compartment. PC3M PTB-GFP, PNC prevalence imaging, 16 h; active compounds read low. activity change (PNC), negative = inhibition, % at 10 µM. hit rate 3.1% among 140,000. AID 2417, 2010;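 active = readout at or below -70, meaning at least 70% loss of cells showing the perinucleolar compartment, a nuclear body marking cancer cells; inconclusive = readout between -30 and a set limit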
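Compounds are pinned in duplicate onto adhered PC3M cells stably expressing GFP-tagged PTB and incubated 16 h at 37 C. Cells are then fixed, nuclei stained with Hoechst, and PNC-positive cells counted.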
GLA inh pH 4.5: qHTS Assay for Inhibitors of Human alpha-Galactosidase at pH 4.5. 230,000 tested, under 10 active. activity change, negative = inhibition, % at 105 µM. purified enzyme, 4-MU-alpha-Gal fluorescence, pH 4.5. AID 1467, 2008. Alpha-galactosidase A (Homo sapiens), P06280
ALDH1A1 inh: qHTS Assay for Inhibitors of Aldehyde Dehydrogenase 1 (ALDH1A1) | hit rate 7.3% among 220,000 | Potency, µM (doses to about 75.3 µM), actives largely listed as inhibitors | AID 1030, 2008 | Aldehyde dehydrogenase 1A1 (Homo sapiens), P00352 | Purified ALDH1A1, NADH fluorescence, propionaldehyde substrate; active = well fitted inhibition curve with a large enough effect, not every such curve was filed as active; inconclusive = small, poorly fitted or top-dose-only effect, or another doubt; inactive = no such curve, though single readings can be large or run the other way
Hits are given with their value; . = inactive; ? = inconclusive; / = no result shown; [ ] = dose if it differs, or a comment. Shown are actives, neighbours in structure and some others; about 10% of the full set was active somewhere. Unless noted, calls come from the whole dose curve; as a rule, active = well fitted curve in the direction sought with a large enough effect; inconclusive = small, poorly fitted or top-dose-only effect, or another doubt; inactive = no such curve, though single readings can be large; an effect the other way counts as inactive or inconclusive.

SMILES	aGal spleen mod	12-hLO inh	HPGD block	PNC assembly inh	GLA inh pH 4.5	ALDH1A1 inh
CN(C)c1ncnc2ccc(-c3cccc(NS(C)(=O)=O)c3)cc12	.	/	/	/	/	.
O=C1C(Nc2ccccc2)=C(N2CCCCC2)C(=O)c2ccccc21	.	.	.	.	.	20µM
Cn1c(Oc2ccc(F)cc2F)c(C=O)c2ccccc21	.	/	/	/	.	?
O=C(O)c1ccc(-n2cc(-c3cc4ccccc4oc3=O)[nH]c2=S)cc1	.	/	/	/	.	?
O=C(/C=C/c1ccco1)Nc1cccnc1	.	/	/	/	.	28µM
COc1cc([C@H]2[C@@H]3CCCC[C@]3(O)CCN2CC(=O)Nc2ccc(C)cc2)ccc1O	.	.	.	-100.0	.	.
CCOC(=O)c1nc2sc3c(c2c(=O)[nH]1)CCC(C)C3 (centres undefined)	.	/	/	/	?	/
CN(Cc1cn(-c2ccccc2)nc1-c1cc2ccccc2o1)C(=O)CCC(=O)O	.	/	/	/	.	?
COc1ccc(S(=O)(=O)NNC(=O)c2sccc2-n2cccc2)cc1	.	/	/	/	.	2.82µM
CC(=O)c1ccc(Oc2ncnc3sccc23)c(CN2CCOCC2)c1	.	.	25µM	.	.	?
COc1ccc(COC[C@H](C)[C@H](O[Si](C)(C)C)[C@@H](C)[C@H]2OC(=O)[C@H]2C)cc1	.	/	/	/	/	/
COc1ccc(C(=O)NC(=S)NCCO)cc1Br	.	.	.	.	.	?
COc1ccccc1N=Cc1nc(-c2ccccc2)oc1OC(C)=O	.	.	?	?	.	7.1µM
O=C1C2C3C=CC(C3)C2C(=O)N1/N=C/c1ccc(-c2ccccc2[N+](=O)[O-])o1 (centres undefined)	.	.	.	?	.	2.24µM
CCOc1ccc(NC(=O)CN2CCN(C3c4ccccc4-c4ccccc43)CC2)cc1	.	.	.	.	.	11.2µM
O=C1CC(SCc2nc3ccccc3[nH]2)C(=O)N1c1ccc(F)c(Cl)c1 (centres undefined)	.	.	22.4µM	.	.	5.01µM
OCCOCCn1c2ccccc2c2ccccc21	.	.	.	-139.2	.	.
Cc1cc(C)n2nc(SCN3C(=O)c4ccccc4C3=O)nc2n1	.	.	22µM	.	.	?
Nn1c(Cc2cccc3ccccc23)nnc1SCn1nnc2ccccc2c1=O	.	.	.	?	.	.
O=C(CN1CCN(c2ccc(O)cc2)CC1)Nc1cc(S(=O)(=O)N2CCCC2)ccc1Cl	.	/	/	/	.	14µM
Cc1cc(C)cc(N(CCC#N)C(=O)CSc2nc3nc(C)cc(C)n3n2)c1	.	.	.	.	.	.
COc1cccc(/C=N/NC(=O)c2cc3c(OC)c(OC)ccc3[nH]2)c1OC	.	.	?	-83.6	.	?
COc1ccc(C(=O)N/C(=C\c2cn(C)c3ccccc23)C(=O)OCCN(C)C)cc1	.	/	/	/	.	.
COc1cc(NC(=O)c2cccc(C)c2)c(OC)cc1NC(=O)CN1CCCCC1	.	/	/	/	.	?
COc1ccccc1N1CCN(/N=C/c2c(C)nn(-c3ccccc3)c2C)CC1	.	.	.	-84	.	.
SMILES	aGal spleen mod	12-hLO inh	HPGD block	PNC assembly inh	GLA inh pH 4.5	ALDH1A1 inh
N#Cc1cnn(CC2CCCCC2)c1N	.	.	.	-97	.	.
Cc1ccc(OCC(=O)N2CC3(C)CC2CC(C)(C)C3)cc1 (centres undefined)	.	.	.	-100.0	.	.
CSc1nc(N)nc(SCCS(=O)(=O)c2ccc(Cl)cc2)c1C#N	.	.	.	.	.	2.5µM
Cc1nn(-c2ccccc2)c(Cl)c1/C=C1\SC(=S)NC1=O	.	.	16µM	?	.	?
CC(=O)c1cccc(NC(=S)NC(=O)c2cccc(Cl)c2)c1	.	.	?	?	.	20µM
O=C(/C=C/c1ccccc1)NCCSCc1ccccc1Cl	.	.	10µM	-91	.	2.2µM
CCOc1ccc(NC(=S)N(CCCN2CCOCC2)Cc2cn(C)c3ccccc23)cc1	.	.	.	?	.	3.98µM
Cc1ccc(S(=O)(=O)NCCSc2ncccn2)cc1	.	/	/	/	?	.
CCOC(=O)C(C)Sc1ncnc2nc[nH]c12 (centres undefined)	.	.	.	.	.	.
CCCC(c1nnnn1C(C)(C)CC)N(Cc1ccco1)Cc1cc2ccc(OC)cc2[nH]c1=O (centres undefined)	.	.	.	.	.	32µM
CCCCC1=CC2=C(c3ccco3)C(=O)C(C)(OC(=O)c3ccc(Cl)nc3)C(=O)C2=CO1 (centres undefined)	.	.	.	/	.	.
COc1ccccc1N(C)S(=O)(=O)c1ccc(C(=O)NC2=NCCS2)cc1	.	.	.	.	.	.
CC(=O)Nc1ccc(N2C(=O)CSC2c2cccc([N+](=O)[O-])c2)cc1 (centres undefined)	.	/	/	/	.	?
O=c1c(O)c(-c2cc(O)c(O)c(O)c2)oc2cc(O)cc(O)c12	.	?	7.94µM	/	.	3.55µM
CC(C(=O)O)c1ccc(C(=O)c2cccs2)cc1 (centres undefined)	.	.	?	/	.	?
CCc1cccc(CC)c1NC(=O)COC(=O)/C(C#N)=C/c1ccc(OC)cc1	.	.	.	.	.	.
CCOC(=O)c1sc(N)c(C(=O)OCC)c1C	.	/	/	/	.	/
Cc1cccc(CSc2nc3c(c(=O)[nH]2)CCC3)c1	.	/	/	/	.	.
Cc1nnc(SCC(=O)NCc2ccco2)[nH]c1=O	.	.	.	.	.	?
Cc1ccc(NC(=S)Nc2cccc3cnccc23)cc1C	.	/	/	/	.	2.5µM
COCCn1c(=O)c(-c2ccc(F)c(F)c2)nc2cncnc21	.	.	.	/	/	.
CC1(C)CC(O)C(C(O)c2cccc([N+](=O)[O-])c2)C(C)(C)N1 (centres undefined)	.	.	.	.	.	.
Cc1occc1C(=O)N/N=C/c1ccccn1	.	/	/	/	.	28µM
O=C(C[n+]1ccc(C(=O)N/N=C/c2ccc(O)cc2)cc1)c1ccccc1	.	.	.	.	.	1.6µM
COc1cccc(NC(=O)CN(C)CC(=O)Nc2ccccc2-c2ccccc2)c1	.	/	/	/	.	?
CC1CCN(c2ccc(C=O)o2)CC1	.	/	/	/	.	14.1µM
